Laboratory results: PubChem BioAssay AID449768 (Vanderbilt High Throughput Screening Facility, 2010)
Out of some 110,000 compounds screened, about 1,400 (1.3%) were called active.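 Rule for the calls: active = Z score or B-score, a plate-position-corrected score, falls beyond the plate's 99.7% confidence bounds, in either direction; inactive = both scores lie inside the 99.7% bounds.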 This excerpt belongs to a sample that is enriched for actives.

Molecular target: Sodium-dependent dopamine transporter (Homo sapiens) (UniProt Q01959)
Sequence (Q01959 whole entry, looked up): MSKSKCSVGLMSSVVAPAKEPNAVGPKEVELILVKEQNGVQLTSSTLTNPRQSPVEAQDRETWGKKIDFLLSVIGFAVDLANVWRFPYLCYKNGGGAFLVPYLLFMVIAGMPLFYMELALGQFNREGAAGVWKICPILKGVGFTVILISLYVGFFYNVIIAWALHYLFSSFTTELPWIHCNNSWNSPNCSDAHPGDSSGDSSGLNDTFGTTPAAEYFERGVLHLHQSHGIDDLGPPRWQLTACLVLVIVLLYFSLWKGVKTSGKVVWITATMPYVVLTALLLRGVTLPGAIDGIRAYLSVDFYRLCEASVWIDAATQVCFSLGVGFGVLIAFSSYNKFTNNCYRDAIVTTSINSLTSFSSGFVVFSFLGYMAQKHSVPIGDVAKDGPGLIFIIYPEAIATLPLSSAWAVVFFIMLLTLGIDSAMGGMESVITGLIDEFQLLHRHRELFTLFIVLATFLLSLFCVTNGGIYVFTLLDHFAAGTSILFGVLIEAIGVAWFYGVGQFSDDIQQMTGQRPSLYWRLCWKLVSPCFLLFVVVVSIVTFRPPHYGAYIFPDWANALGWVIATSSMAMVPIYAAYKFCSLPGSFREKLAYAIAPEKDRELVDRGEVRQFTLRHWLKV
Assay: changed hDAT dopamine uptake under cocaine IC80, either direction, primary screen, cocaine antagonist project, cell-based, LLC-PK1 hDAT, [14C]-dopamine uptake, MLSMR (AID 449768);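 note: scored against the spread of the other compound wells on the same plate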
Conditions: LLC-PK1 hDAT cells, [14C]-dopamine uptake with cocaine IC80; at 10 µM; actives deviate in either direction

SMILES	B-score
COc1ccc(CNC(=O)C2(CC3CC(c4ccccc4)=NO3)CCN(C(=O)c3cccc(O)c3)CC2)cc1 (centres undefined)	0.0185 (inactive)
COC(=O)C1=C[C@@H](C(=O)OC)[C@@H]2C3=C(C(=O)[C@]2(C)NC(=O)c2ccccc2)[C@H](C)n2c(=O)n(C)c(=O)n2[C@@H]3C1	-0.415 (inactive)
O=C(O)C1=C[C@H](c2cccs2)C[C@H](OCCCCO)O1	-0.012 (inactive)
O=C(Nc1ccc(S(=O)(=O)N2CCc3ccccc3C2)cc1)c1ccccc1	-0.732 (inactive)
CCCC[C@@H]1CN=C(N)N1CCCC	0.44 (inactive)
COC(=O)[C@H](Cc1ccccc1)NC(=O)Nc1ccc(S(N)(=O)=O)cc1	0.0225 (inactive)
Cc1nc(C(=O)Nc2ccc(Cl)cc2)sc1C1(C)CC(c2ccccc2)=NO1 (centres undefined)	0.677 (inactive)
CCc1ccc2ncc(C(=O)c3ccccc3)c(N3CCOCC3)c2c1	2.66 (active)
CCc1ccc(NC(=O)CSc2nc3ccccc3c(=O)n2CCN2CCOCC2)cc1	0.477 (inactive)
O=C(Nc1ccc2oc(-c3ccc4ccccc4c3)nc2c1)c1cccs1	-1.07 (inactive)
Cc1ccc(-c2noc(-c3ccccc3C(=O)NCC3CCCO3)n2)cc1 (centres undefined)	-0.191 (inactive)
C#CCNC(=O)[C@H](Cc1ccc(C(=O)c2ccccc2)cc1)NC(=O)OC(C)(C)C	-0.105 (inactive)
CC(C)(C)CN1C(=O)C(=O)NC[C@H]1Cc1cccc2ccccc12	1.91 (inactive)
CCCCN1C(=S)NC[C@@H]1C(C)CC (some centres undefined)	-0.761 (inactive)
COc1ccc2nc(NC(=O)c3ccc(Br)s3)sc2c1	-2.65 (active)
C=CCC1(C(=O)N(C)Cc2ccccc2)CCN(C(=O)OC(C)(C)C)CC1	1.32 (inactive)
Cc1c(NC(=O)C(C)OC(=O)c2cc3c4ccccc4n(C)c3s2)c(=O)n(-c2ccccc2)n1C (centres undefined)	4.67 (active)
COC(C[C@H](O)CC(=O)COCc1ccccc1)OC	-0.106 (inactive)
O=C1N[C@@H](Cc2ccccc2)C(=O)N2[C@@H]3N(S(=O)(=O)c4ccc(F)cc4)c4ccccc4[C@]3(Br)C[C@@H]12	1.04 (inactive)
Cc1c(C(=O)N2CCOCC2)[nH]c2ccc(OCc3ccccc3)cc12	2.65 (active)
NC(=O)CC[C@@H]1NC(=O)[C@@H]2CCCN2C(=O)c2cc([N+](=O)[O-])cc(F)c2NCCC[C@@H](C(N)=O)NC1=O	-0.0519 (inactive)

SMILES	B-score
Cc1nnc(NC(=O)Nc2ccc(Cl)c(Cl)c2)s1	-0.308 (inactive)
O=C(O)CCSc1nnc(-c2ccccc2)n1-c1ccccc1	-0.0697 (inactive)
CCOC(=O)c1sc(=S)n2c1[nH]c(=O)c1ccc(C(=O)OC)cc12	0.185 (inactive)
Cc1nc(SCC(=O)N2CCc3ccccc3C2)c2c(C)c(C)sc2n1	2.48 (inactive)
CCOc1ccc(-c2nnn(CC(=O)N3CCN(c4ccc(OC)cc4)CC3)n2)cc1OCC	-0.869 (inactive)
Cn1cc(CCC(=O)NCc2ccc3c(c2)OCO3)c2ccccc21	0.0949 (inactive)
C#CCOCCOCCOCCNc1nc(N2CCN(C(=O)[C@H](CCC(=O)O)n3cc(C(N)CO)nn3)CC2)nc(N2CCN(C(=O)[C@H](Cc3ccc(O)cc3)n3cc(C(N)[C@H](C)CC)nn3)CC2)n1 (some centres undefined)	-0.199 (inactive)
C#CCOCCOCCOCCNc1nc(N2CCN(C(=O)[C@H](Cc3ccc(O)cc3)n3cc(C(N)CC(C)C)nn3)CC2)nc(N2CCN(C(=O)[C@H](CCC(=O)O)n3cc(C(N)[C@H](C)CC)nn3)CC2)n1 (some centres undefined)	-0.0315 (inactive)
O=C(Cc1cccc2ccccc12)Nc1ccc2oc(-c3ccccc3)nc2c1	-7.38 (active)
COc1ccc(-c2[nH]nc(-c3ccccc3)c2-c2nc3ccccc3[nH]2)cc1	-7.37 (active)
FC(F)(F)c1nnc2sc(-c3ccco3)nn12	-0.943 (inactive)
O=C(CCCCCn1c(=O)[nH]c2ccccc2c1=O)NCCc1c[nH]c2ccccc12	0.015 (inactive)
Cc1ccc(N2CCN(S(=O)(=O)c3ccc(F)cc3)CC2)c(C)c1	0.000185 (inactive)
CCOC(=O)c1ccccc1NC(=O)c1c(N)n(C)c(=O)[nH]c1=O	-0.18 (inactive)
Cc1ccc(S(=O)(=O)C(C#N)c2nc3ccccc3nc2N2CCCC2)cc1C (centres undefined)	1.69 (inactive)
COc1ccc(CCNC(=O)CCCCn2c(=O)[nH]c3ccccc3c2=O)cc1OC	0.579 (inactive)
CCS(=O)(=O)Nc1cc(C(=O)OC)ccc1C(=O)OC	6.13 (active)
Cc1ccc(/C=N/NC(=O)c2sccc2OCc2ccc(F)cc2)cc1	-0.168 (inactive)
C#CCOCCOCCOCCNc1nc(N2CCN(C(=O)[C@H](CCC(=O)O)n3cc(C(N)CO)nn3)CC2)nc(N2CCN(C(=O)[C@H](CCCCN)n3cc(C(N)[C@H](C)CC)nn3)CC2)n1 (some centres undefined)	-0.0414 (inactive)
O=C(Cn1cnc2c(nnn2Cc2ccc(F)cc2)c1=O)NCc1ccc2c(c1)OCO2	-8.17 (active)
C/C=C(/C)C(=O)Nc1cccc(C2=NOC3(C2)C[C@@H](C(N)=O)N(C(=O)C2(C)CC2)C3)c1 (some centres undefined)	-0.445 (inactive)

SMILES	B-score
CC(N)C12CC3CC(CC(O)(C3)C1)C2 (centres undefined)	-0.549 (inactive)
Cc1ccc(-n2c(C)cc(/C=C(\C#N)C(=O)NCC3CCCO3)c2C)cc1 (centres undefined)	3.1 (active)
Cc1ccc(NC(=O)CCN2CCc3ccccc3C2)cc1	2.16 (active)
C#CCOCCOCCOCCNc1nc(N2CCN(C(=O)[C@H](C(C)C)n3cc(CCO)nn3)CC2)nc(N2CCN(C(=O)[C@H](C(C)C)n3cc(CCO)nn3)CC2)n1	-0.703 (inactive)
O=C1c2ccccc2S(=O)(=O)c2cc(N3CCN(c4ccccn4)CC3)ccc21	0.34 (inactive)
NC(=O)C1=C[C@@H](c2csc3ccccc23)C[C@@H](OCc2ccc(CO)cc2)O1	0.21 (inactive)
COc1ccc(S(=O)(=O)N2CCC(C(=O)N3CCc4ccccc4C3)CC2)cc1OC	0.19 (inactive)
COc1cccc(/C=N/NC(=O)c2cccc([N+](=O)[O-])c2)c1OS(=O)(=O)c1ccc(C)cc1	-0.0993 (inactive)
CCN1C(=O)N[C@@H](c2ccccc2)C(C(=O)OC)=C1C	-0.748 (inactive)
CC(=O)Oc1ccccc1C(=O)Nc1ncc([N+](=O)[O-])s1	-5.94 (active)
CCOC(=O)CNC(=O)CSc1nnc(-c2cccc(OC)c2)n1CC	0.102 (inactive)
Cc1ccc(S(=O)(=O)Oc2ccc(/C=N/NC(=O)c3c(Cl)cnn3C)cc2)cc1	-7.83 (active)
NC(=O)[C@H]1CC2(CC(c3cccc(NC(=O)[C@H]4CCC(=O)N4)c3)=NO2)CN1C(=O)c1ccccc1C(=O)c1ccccc1 (some centres undefined)	-0.797 (inactive)
COC(=O)C(C)n1cnc2c(nnn2-c2cccc(Cl)c2)c1=O (centres undefined)	-0.668 (inactive)
CCn1c(SCC(=O)Nc2nc3ccc(OC)cc3s2)nnc1-c1ccoc1C	0.56 (inactive)
COc1cc(C(=O)Nc2nccs2)cc(OC)c1OC	-0.0124 (inactive)
NC(=O)C[C@@H]1NC(=O)CNC(=O)c2cc([N+](=O)[O-])cc(I)c2NCCC(C(N)=O)NC1=O (some centres undefined)	0.453 (inactive)
C=C1CCN([C@@H](Cc2ccccc2)C(=O)N2CCOCC2)S(=O)(=O)c2ccccc21	-0.0232 (inactive)
COC(C[C@@H]1O[C@@H]1C(=O)[C@@H](C)OCc1ccccc1)OC	-1.68 (inactive)
CC1(C)CC[C@]2(C(=O)O)CC[C@]3(C)C(=CCC4[C@@]5(C)CC[C@H](O)C(C)(C)C5[C@H](O)C[C@]43C)[C@@H]2C1 (some centres undefined)	1.56 (inactive)
C#Cc1ccc([C@@H]2C=C(C(=O)O)O[C@H](OCCCCO)C2)cc1	-0.622 (inactive)

SMILES	B-score
CNC(=O)c1[nH]cnc1C(=O)N[C@@H](CC(C)C)C(=O)OCc1ccccc1	-0.0072 (inactive)
c1ccc(-n2ncc3c(N4CCCC4)ncnc32)cc1	0.432 (inactive)
C=C1C2C[C@H](O)C(C)(C)[C@@]2(O)[C@H](O)C[C@]23C[C@@](C)(O)[C@H](CC[C@H]12)[C@H]3O (some centres undefined)	-0.371 (inactive)
COc1ccc(SCCN2CCN(CC(C)C)CCC2=O)cc1	-0.972 (inactive)
COC(=O)c1c(C)cc(O)c(C)c1O	-0.00953 (inactive)
Cc1cccc(Nc2nc(NCCO)nc(N3CCCC3)n2)c1	1.01 (inactive)
O=C1CC2(CCCC2)Oc2ccc(Cl)cc21	0.175 (inactive)
Cc1cc(C)cc(NC(=S)NCCc2c[nH]c3ccccc23)c1	2.31 (inactive)
CCC1(CC)C(=O)C2=C3C1[C@H](C(=O)OC)C=C(C(=O)OC)C[C@H]3[C@H]1C(=O)N(Cc3ccccc3)C(=O)[C@H]1[C@H]2C (some centres undefined)	0.0892 (inactive)
CCOc1cc(-c2noc(CCC(=O)N3CCOCC3)n2)ccc1OC	2.65 (active)
COc1ccc(NC(=O)ON=C2c3ccccc3-c3ccccc32)cc1	3.84 (active)
CC(C)(C)Oc1ccccc1Nc1nc(NCCO)nc(N2CCCC2)n1	1.65 (inactive)
Cc1ccc(Cn2c(NC(=O)c3ccco3)nc3ccccc32)cc1	-0.191 (inactive)
CC(=O)c1ccc(NC(=O)N[C@@H](Cc2ccccc2)C(=O)O)cc1	3.14 (active)
C[C@H]1CC[C@]2(O[C@@H](CCO)C[C@@H](O)[C@@H]2O)O1	0.279 (inactive)
COC(=O)c1ccc(C(NC(=O)OCc2ccccc2)/C(F)=C/[C@@H](C)C(=O)O)cc1 (some centres undefined)	-0.297 (inactive)
CC(=O)Oc1ccc(C(=O)Nc2nccs2)cc1	-1.53 (inactive)
COP1(=O)C[C@@H](O)[C@@H](O)[C@@H](COCc2ccccc2)O1 (some centres undefined)	-0.427 (inactive)
COc1ccc(C2/C=C\CN(CC(C)C)CC(=O)N2Cc2ccc(F)cc2)cc1 (centres undefined)	-0.0164 (inactive)
CNC(=O)c1[nH]cnc1C(=O)N[C@@H](CC(C)C)C(=O)OC(C)(C)C	0.0376 (inactive)
Cc1ccc(Cc2c(C)nc3nc(SCC(=O)NCCN4CCOCC4)nn3c2C)cc1	2.86 (active)
